Experimental data: PubChem BioAssay (NCI)
Compounds without any hit were thinned out: in the full panel of roughly 79,000, 15% have a hit. Active and inactive are the calls of the source. Rule as the data show it: active = growth inhibition above about 70%; inactive = the rest.

experiment: NCI Yeast Anticancer Drug Screen. Data for the cln2 rad14 strain (AID 165);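 also: 0% = growth equal to vehicle treated cultures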; details: S. cerevisiae cln2 rad14 strain, at 50.0 µM, stronger effect = higher value
Procedure: Growth inhibition of yeast strains with defined genetic alterations is measured as a screen for potential anti-cancer activity. Selected strains with alterations in DNA damage repair or cell cycle control were exposed to compounds and growth inhibition was measured relative to vehicle treated controls. The strain used in this assay is cln2 rad14

| SMILES | growth inhibition |
| --- | --- |
| O=C(CO)CC(=O)C(=O)Nc1nc([N+](=O)[O-])cs1 | 7.9% (inactive) |
| Nc1c(Cl)cccc1C(=O)c1ccccc1C(=O)O | -14.8% (inactive) |
| CN=C(C#N)c1ccccc1 | -28.9% (inactive) |
| COc1cc(NC=C2C(=O)OC(C)(C)OC2=O)c(OC)c(C)c1OC | 0.5% (inactive) |
| COC[C@H]1C(=O)NCC(=O)N2N=CCC[C@H]2C(=O)N(O)[C@H](C)C(=O)O[C@@H](C(C)C)[C@H](NC(=O)[C@@](C)(O)[C@]2(O)CC[C@@H](CC(C)C)[C@H](C)O2)C(=O)N2NCCC[C@@H]2C(=O)N1O | 91.2% (active) |
| O=C1NC2(O)C(=O)c3ccccc3C2(O)N1 (stereo not given) | 5.8% (inactive) |
| CC(C)(C)OC(=O)NC(CCCCNC(=O)OCc1ccccc1)C(=O)NCCNc1ccc(NCCNC(=O)C(CCCCNC(=O)OCc2ccccc2)NC(=O)OC(C)(C)C)c2c1C(=O)c1ccccc1C2=O (stereo not given) | -1.4% (inactive) |
| CCC(=O)Nc1cccc(OC(=O)NC2CCCCC2)c1 | 1.3% (inactive) |
| O=C1CSC(=S)N1.[Cu+2] | -7.65% (inactive) |
| Cc1ccc([B-]23OCC[N+]2(CNC(=O)c2ccccc2O)CCO3)cc1 (stereo not given) | 3.6% (inactive) |
| COc1ccc(/C=C/C(=O)c2ccc(Cl)s2)cc1 | -34.3% (inactive) |
| COC(=O)C1(C)CCCC2(C)C1CCC13OC(=O)C(C(C)C)(CC21)C3O (stereo not given) | -33.7% (inactive) |
| Ic1ccc(N=Nc2ccccc2)cc1 | -70.3% (inactive) |
| COc1ccc(-c2cc(-c3cc(C)cc(Br)c3O)no2)cc1 | -3.2% (inactive) |
| O=C1OCC(O)=C1C(c1ccc(Cl)cc1)c1cc2c(cc1O)OCO2 (stereo not given) | -16.3% (inactive) |
| CCCCNC(C)=O | -21.6% (inactive) |
| CCCCC(=O)N/N=C/c1ccccc1OCC | -3.3% (inactive) |
| C=C(Br)CNC(=O)Nc1ccc(Cl)c(Cl)c1 | 5.7% (inactive) |
| CC1CC(=O)Nc2ncccc2N1 (stereo not given) | -28.6% (inactive) |
| CC(C)(C)OC(=O)NC(CS(=O)(=O)O)C(=O)O (stereo not given) | 13.4% (inactive) |

| SMILES | growth inhibition |
| --- | --- |
| O=[N+]([O-])c1cc(Br)c(F)cc1F | -32.2% (inactive) |
| Clc1ccccc1CSc1cc(SCc2ccccc2Cl)nc(SCc2ccccc2Cl)n1 | 23.3% (inactive) |
| c1ccc(C2=Nc3ccccc3N=C3CCCC32)cc1 (stereo not given) | 10.6% (inactive) |
| c1ccc(-c2ccc(C(=C(c3ccc(-c4ccccc4)cc3)c3ccc(-c4ccccc4)cc3)c3ccc(-c4ccccc4)cc3)cc2)cc1 | -4.15% (inactive) |
| O=C(O)CNC(=O)CNC(=O)C(CCC(=O)OCc1ccccc1)NC(=O)OCc1ccccc1 (stereo not given) | 9.3% (inactive) |
| CC(C)(C)SCC(=O)O | 19.5% (inactive) |
| C/C(CC/C(C)=N/NC(N)=O)=N/NC(N)=O | 0.55% (inactive) |
| COc1cccc([B-]23OCC[N+]2(CNC(=O)c2ccccc2O)CCO3)c1 (stereo not given) | 6.75% (inactive) |
| CCCC(=O)OC1CCCC1 | 24.1% (inactive) |
| C=CCN(N=O)C(=O)N(CCC)CCCC(NC(C)=O)C(=O)NCc1ccccc1 (stereo not given) | 22.6% (inactive) |
| Cc1cc(C)c(C(=O)Oc2ccc(C)c(CC(Cl)(Cl)Cl)c2)c(C)c1 | 19.1% (inactive) |
| NCCC(=O)O | 12.1% (inactive) |
| COC(=O)CCC(=O)c1cc(OC)c2cc3ccccc3cc2c1OC | 5.75% (inactive) |
| CN(C)C=Nc1ccc([N+](=O)[O-])cc1 | -12.8% (inactive) |
| COc1ccc(Cl)cc1NC(=O)c1cccc(Cl)c1 | 10.9% (inactive) |
| C[N+](C)(C)CCOC(=O)/C=C/c1cnc[nH]1 | 23.6% (inactive) |
| COc1cccc(C(=O)NNC(=O)c2ccc3ccccc3c2)c1 | 6.55% (inactive) |
| CCOC(=S)SCc1cc(C(C)(C)C)c(O)c(C(C)(C)C)c1 | -20.2% (inactive) |
| Nc1ccccc1C(=O)ONC(=O)c1ccccc1 | 99% (active) |
| NC1=NC(=O)C(CC(=O)Nc2ccc([N+](=O)[O-])cc2[N+](=O)[O-])S1 (stereo not given) | 3.3% (inactive) |
